# Results filed as inconclusive are left out. Active and inactive are the calls of the source. Calls follow the shape of the dose curve; as a rule, active = well fitted curve in the direction sought with a large enough effect; inconclusive = small, poorly fitted or top-dose-only effect, or another doubt; inactive = no such curve, though single readings can be large; an effect the other way counts as inactive or inconclusive.
# Tests used:
# [1] = Quantitative High-Throughput drug screen in 47 multiple myeloma cell lines against the NCATS MIPE library collection: Karpas417_ECACC cell viability assay (AID 1918961); settings: Karpas417 myeloma viability, CellTiter-Glo ATP luminescence, 48 h; viability (% of DMSO): at 45.8 µM (top of the series)
# How it was run: (§1)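 CellTiter-Glo ATP luminescence gave viability after 48 h compound treatment at 37C of 500 multiple myeloma cells per well. Normalisation used DMSO-only wells as 100% and media-only wells as 0% viability; primary qHTS of approved and investigational drugs.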
# [2] = Quantitative High-Throughput drug screen in 47 multiple myeloma cell lines against the NCATS MIPE library collection: JIM3_ECACC cell viability assay (AID 1918963; also: nearly all actives have a fitted effect of over 35% in size)
# How it was run: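 Myeloma cells (500 per well) were exposed to MIPE 4.0 compounds by pin transfer and incubated 48 hours at 37C, 5% CO2. Viability was read as ATP by CellTiter-Glo luminescence, normalised to DMSO (100%) and media-only (0%) wells.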
# [3] = Quantitative High-Throughput drug screen in 47 multiple myeloma cell lines against the NCATS MIPE library collection: INA6_PLB cell viability assay (AID 1918965; also: nearly all actives have a fitted effect of over 55% in size)
# How it was run: as §1
# [4] = Quantitative High-Throughput drug screen in 47 multiple myeloma cell lines against the NCATS MIPE library collection: H1112_PLB cell viability assay (AID 1918967; also: nearly all actives have a fitted effect of over 30% in size)
# How it was run: (§2)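 We plated 500 myeloma cells per well, pinned in MIPE 4.0 compounds, and incubated for 48 hours at 37C. ATP was then quantified with CellTiter-Glo, with DMSO and media-only wells defining 100% and 0%.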
# [5] = Quantitative High-Throughput drug screen in 47 multiple myeloma cell lines against the NCATS MIPE library collection: Karpas25_ECACC cell viability assay (AID 1918968; also: nearly all actives have a fitted effect of over 35% in size)
# How it was run: as §2
# [6] = Quantitative High-Throughput drug screen in 47 multiple myeloma cell lines against the NCATS MIPE library collection: KMS27_JCRB cell viability assay (AID 1918970); settings: KMS27 myeloma cells, CellTiter-Glo ATP viability, 48 h; viability (% of DMSO): at 45.8 µM (top of the series); also: nearly all actives have a fitted effect of over 30% in size
# How it was run: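 Luminescent ATP read-out (CellTiter-Glo, 5 min at room temperature) after 48 h compound exposure of 500 KMS27_JCRB cells per well; DMSO wells define full viability and media-only wells zero.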
# [7] = Quantitative High-Throughput drug screen in 47 multiple myeloma cell lines against the NCATS MIPE library collection: KMS12PE_JCRB cell viability assay (AID 1918972); also: nearly all actives have a fitted effect of over 30% in size
# How it was run: as §1
# [8] = Quantitative High-Throughput drug screen in 47 multiple myeloma cell lines against the NCATS MIPE library collection: KMS20_JCRB cell viability assay (AID 1918973); also: nearly all actives have a fitted effect of over 45% in size
# How it was run: as §2
# [9] = Quantitative High-Throughput drug screen in 47 multiple myeloma cell lines against the NCATS MIPE library collection: MMM1_PLB cell viability assay (AID 1918976); also: nearly all actives have a fitted effect of over 35% in size
# How it was run: (§3)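 ATP-based CellTiter-Glo luminescence after 48 h drug exposure (37 °C, 5% CO2) of 500 myeloma cells per well. DMSO-only wells set 100% viability, media-only wells 0%; MIPE 4.0 library added by pin tool.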
# [10] = Quantitative High-Throughput drug screen in 47 multiple myeloma cell lines against the NCATS MIPE library collection: NCIH929_DSMZ cell viability assay (AID 1918978); also: nearly all actives have a fitted effect of over 35% in size
# How it was run: as §3
# [11] = Quantitative High-Throughput drug screen in 47 multiple myeloma cell lines against the NCATS MIPE library collection: OCIMY1_PLB cell viability assay (AID 1918979); also: nearly all actives have a fitted effect of over 35% in size
# How it was run: as §3
# [12] = Quantitative High-Throughput drug screen in 47 multiple myeloma cell lines against the NCATS MIPE library collection: MM1R_ATCC cell viability assay (AID 1918981); also: nearly all actives have a fitted effect of over 35% in size
# How it was run: as §3
# [13] = Quantitative High-Throughput drug screen in 47 multiple myeloma cell lines against the NCATS MIPE library collection: JIM1_ECACC cell viability assay (AID 1918964)
# How it was run: as §2
# [14] = Quantitative High-Throughput drug screen in 47 multiple myeloma cell lines against the NCATS MIPE library collection: KMS26_JCRB cell viability assay (AID 1918975); also: nearly all actives have a fitted effect of over 45% in size
# How it was run: (§4)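 Myeloma cell lines, 500 cells per well, exposed to MIPE 4.0 library compounds for 48 h at 37C, 5% CO2. Viability from ATP by CellTiter-Glo luminescence; normalised to DMSO (100%) and media-only (0%) wells.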
# [15] = Quantitative High-Throughput drug screen in 47 multiple myeloma cell lines against the NCATS MIPE library collection: MOLP8_DSMZ cell viability assay (AID 1918977); also: nearly all actives have a fitted effect of over 45% in size
# How it was run: as §3
# [16] = Quantitative High-Throughput drug screen in 47 multiple myeloma cell lines against the NCATS MIPE library collection: MM1S_ATCC cell viability assay (AID 1918980); also: nearly all actives have a fitted effect of over 45% in size
# How it was run: as §3
# [17] = Quantitative High-Throughput drug screen in 47 multiple myeloma cell lines against the NCATS MIPE library collection: JJN3_DSMZ cell viability assay (AID 1918966; also: nearly all actives have a fitted effect of over 50% in size)
# How it was run: as §2
# [18] = Quantitative High-Throughput drug screen in 47 multiple myeloma cell lines against the NCATS MIPE library collection: KMS12BM_JCRB cell viability assay (AID 1918971); also: nearly all actives have a fitted effect of over 35% in size
# How it was run: as §4
# [19] = Quantitative High-Throughput drug screen in 47 multiple myeloma cell lines against the NCATS MIPE library collection: KMS21BM_JCRB cell viability assay (AID 1918974); settings: ATP luminescence, 48 h; viability: at 45.8 µM (top of the series)
# How it was run: as §2
# Potency is read from the fitted curve at half-maximal effect.
SMILES,Potency [1],Potency [2],Potency [3],Potency [4],Potency [5],Potency [6],Potency [7],Potency [8],Potency [9],Potency [10],Potency [11],Potency [12],viability (% of DMSO) [1],Potency [13],Potency [14],Potency [15],Potency [16],Potency [17],Potency [18],Potency [19]
CC[C@H]1OC(=O)[C@H](C)[C@@H](O[C@H]2C[C@@](C)(OC)[C@@H](O)[C@H](C)O2)[C@H](C)[C@@H](O[C@@H]2O[C@H](C)C[C@H](N(C)C)[C@@H]2O)[C@](C)(OC)C[C@@H](C)C(=O)[C@H](C)[C@@H](O)[C@]1(C)O,inactive,inactive,inactive,inactive,inactive,inactive,inactive,inactive,inactive,inactive,inactive,inactive,–,–,–,–,–,–,–,–
O=C(O)CCCCCC(=O)NN=C1CCCC1,–,inactive,inactive,–,inactive,inactive,–,–,–,–,inactive,inactive,136% (active),inactive,inactive,inactive,inactive,–,–,–
CCC[C@H]1C[C@H](C(=O)N[C@@H]([C@@H]2O[C@@H](SC)[C@@H](O)[C@@H](O)[C@@H]2O)[C@H](C)Cl)N(C)C1,9.3 nM (active),inactive,–,inactive,inactive,–,inactive,inactive,–,–,inactive,inactive,–,–,–,inactive,inactive,–,–,–
CNC(=O)Nc1ccc(-c2nc(N3CC4CCC(C3)O4)c3cnn(C4CCC5(CC4)OCCO5)c3n2)cc1,6.6 nM (active),418 nM (active),41.8 nM (active),–,10.5 nM (active),–,74.3 nM (active),10.5 nM (active),9.3 nM (active),–,935 nM (active),–,–,–,1180 nM (active),9.3 nM (active),14.8 nM (active),11.8 nM (active),6.6 nM (active),41.8 nM (active)
CCc1cnn2c(NCc3ccc[n+]([O-])c3)cc(N3CCCC[C@@H]3CCO)nc12,20.9 nM (active),26.4 nM (active),23.5 nM (active),26.4 nM (active),33.2 nM (active),18.7 nM (active),33.2 nM (active),20.9 nM (active),29.6 nM (active),23.5 nM (active),33.2 nM (active),16.6 nM (active),–,14.8 nM (active),–,11.8 nM (active),20.9 nM (active),11.8 nM (active),26.4 nM (active),13.2 nM (active)
NC(=O)Nc1sc(-c2ccc(F)cc2)cc1C(N)=O,74.3 nM (active),4690 nM (active),332 nM (active),–,418 nM (active),–,935 nM (active),1660 nM (active),3320 nM (active),20.9 nM (active),–,4690 nM (active),–,74.3 nM (active),2960 nM (active),13200 nM (active),332 nM (active),418 nM (active),4180 nM (active),–

# Reference: PubChem BioAssay (NCATS)
